# Shown is part of a subset that was picked to be rich in hits.
# ST2 IL33 inh – blocks human ST2 binding to IL-33 | 78,000 compounds, 2.3% hits | inhibition, % for hits at 17 µM | Q01638 | AlphaLISA ST2-Fc/biotin-IL-33 interaction, 1 h; in the data active = inhibition above about 30%
# Target sequence (Q01638 whole entry, looked up): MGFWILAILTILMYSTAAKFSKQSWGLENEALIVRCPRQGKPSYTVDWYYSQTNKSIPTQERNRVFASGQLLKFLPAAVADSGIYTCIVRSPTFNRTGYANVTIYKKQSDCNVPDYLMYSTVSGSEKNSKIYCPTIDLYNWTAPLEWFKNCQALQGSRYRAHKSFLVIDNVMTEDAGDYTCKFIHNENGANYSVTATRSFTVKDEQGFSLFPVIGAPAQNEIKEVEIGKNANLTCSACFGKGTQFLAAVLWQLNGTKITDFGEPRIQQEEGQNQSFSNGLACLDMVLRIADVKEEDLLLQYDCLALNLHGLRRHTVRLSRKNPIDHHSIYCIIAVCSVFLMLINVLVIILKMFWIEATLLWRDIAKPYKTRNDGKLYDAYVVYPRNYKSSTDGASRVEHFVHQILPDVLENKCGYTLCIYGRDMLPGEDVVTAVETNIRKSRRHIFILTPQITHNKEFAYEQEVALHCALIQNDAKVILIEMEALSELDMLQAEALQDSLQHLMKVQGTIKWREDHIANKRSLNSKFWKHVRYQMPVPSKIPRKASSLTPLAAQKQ
# Numbers without * were called inactive; i = inactive.
SMILES,ST2 IL33 inh
Cc1csc(=Nc2ccccc2)n1CC(=O)c1ccccc1,36%*
CCOc1ccccc1NS(=O)(=O)c1cc(C)ccc1OC,i
CC(=O)c1ccc(N=Cc2ccc(C=Nc3ccc(C(C)=O)cc3)cc2)cc1,i
COc1ccccc1N=c1oc2ccc(Br)cc2cc1C(N)=O,i
CN(Cc1ccccc1)Cc1ccccc1,i
COc1ccc(-n2c3nc(=O)[nH]c(=O)c-3cc3c(Cl)cccc32)cc1,i
O=c1oc(/C=C/c2ccco2)nc2sc3c(c12)CCCCC3,36%*
CCCN1C(=O)/C(=C2\SC(N)=NC2=O)c2cc(Br)ccc21,33%*
Oc1oc(-c2ccccc2F)nc1C=Nc1ccc(Cl)cn1,32%*
O=[N+]([O-])c1ccc(OCCO)c(OCCO)c1,i
Fc1cc(Br)ccc1-n1ncnc1-c1ccc2c(c1)OCO2,i
Cc1ccc(C(=O)Nc2nc(-c3ccccc3)cs2)c(Cl)c1,i
CN(Cc1cc(-c2ccccc2)on1)C(=O)c1cn(Cc2cccc3ccccc23)nn1,i
O=c1nc(-c2ccccc2)c2ccccc2[nH]1,i
CCSc1sc(SC#N)cc1SC#N,47%*
C=CCSc1nnc2c(n1)OC(c1ccccn1)N(C(C)=O)c1ccccc1-2 (stereo not drawn),i
CN1C[C@H](NC(=O)C(=O)NC2CCCC2)C[C@H]1CO,i
Cc1ccc(-c2nnc([C@H]3CCN(CCC(C)C)C3)o2)cc1,i
COc1ccc(CNC(=O)C[C@@H]2CCNC[C@@H]2Cc2cc(-c3ccccc3)on2)cc1OC,i
O=C(Nc1ccccc1C1CC1)c1ccc(Cl)cc1,i
COc1ccc(C2=NN(C(C)=O)C(c3ccccc3OC)C2)cc1OC (stereo not drawn),i
CCCCOC(=O)C1=C(C)Nc2nnnn2C1c1cc(Br)ccc1F (stereo not drawn),i
CCN1CCN(C(=O)c2cc(=O)c3ccccc3o2)C(C)C1=O (stereo not drawn),i
CC(C)(C)S(=O)(=O)c1ccc(S(=O)(=O)C(C)(C)C)cc1,i
COc1ccc(CC(=O)Nc2ccc3c(c2)OCO3)cc1,i
SMILES,ST2 IL33 inh
Cc1nn(S(=O)(=O)c2ccc(Br)cc2)c(C)c1Sc1ccccc1,i
CC1=NN(c2cccc(Br)c2)C(=O)/C1=C/c1ccc(-c2ccc3c(c2)C(=O)OC3)o1,i
CCC1CCCCN1C(=O)C1CCCCC1 (stereo not drawn),i
O=C(N[C@H]1C[C@H]2C(=O)NC[C@@H](CCC(=O)N3CCN(c4ccccn4)CC3)N2C1)c1cccs1,33%*
N=c1c2c3c(sc2ncn1Cc1ccccc1)CCCC3,i
COc1ccc(-n2c(=O)c3c(n4cnnc24)-c2ccccc2CC32CCCC2)cc1,i
COCC(=O)N1CCC(Oc2ccccc2C(=O)NCc2ncc(C)[nH]2)CC1,i
CCC(C)(C)NS(=O)(=O)c1ccc(OC)c(OC)c1,i
COc1ccc(Cl)cc1NC(=O)CCC1CCCN(C(=O)c2cccc(N(C)C)c2)C1 (stereo not drawn),i
FC(F)(F)c1cccc(N2CCN(C3CCCN(C4CCSCC4)C3)CC2)c1 (stereo not drawn),i
N#Cc1nc(COc2ccc(Cl)cc2)oc1N1CCCCC1,73%*
O=C(CSc1ccc2nnc(-c3cccnc3)n2n1)N1CCCC(c2ccccc2)CC1 (stereo not drawn),36%*
CCCS(=O)(=O)c1c(S(=O)(=O)CCC)c2ccc(C(C)=O)cn2c1C(=O)c1ccccc1,i
Cc1c(C(=O)NC2CCCCC2C)oc2ccc(S(=O)(=O)N3CCC(C)CC3)cc12 (stereo not drawn),i
Cc1ccccc1OCC(O)Cn1c(N2CCNCC2)nc2c1c(=O)n(C)c(=O)n2C (stereo not drawn),i
CC(C(=O)N1CCN(c2cccc(Cl)c2)CC1)N1C(=O)c2ccccc2C1=O (stereo not drawn),i
COc1cc(C(=O)N2CCCN(C)C3(CCN(C)CC3)C2)nc(OC)n1,33%*
Cc1ccc(C23C[C@@H]4C[C@@H](CC(O)(C4)C2)C3)cc1[N+](=O)[O-],44%*
O=S1(=O)CCC(S(=O)(=O)N2CCOCC2)C1 (stereo not drawn),i
O=C(CSc1nc2ccccc2s1)c1ccccc1,i
CCOc1cc(C=C2C(=O)OC(C)(C(C)(C)C)OC2=O)ccc1OC (stereo not drawn),i
Cc1ccc(Nc2cc(C)nc(Nc3ccc(NC(=O)CC4CCCC4)cc3)n2)cc1,31%*
O=C(NC[C@H]1O[C@@H](CO)[C@@H](O)[C@H]1N1CCN(c2cccc(C(F)(F)F)c2)CC1)Nc1cccc(Cl)c1,i
Cc1ccc(S(=O)(=O)Nc2cccc(Cl)c2)cc1,i
COc1ccc(/C=C2\C=C(c3ccc(Br)cc3)OC2=O)cc1[N+](=O)[O-],i
O=C1OC(c2ccccc2)=C/C1=C\c1c(Cl)cccc1Cl,46%*
CN(CC(=O)Nc1ccc2c(c1)OCO2)S(=O)(=O)c1ccc(Cl)cc1,i
CC(=O)N(CN1C(=O)c2ccc(Br)cc2C1=O)c1cccc(C(=O)O)c1,45%*
O=C(O)CCC(=O)NCc1ccccc1,i

# Bioassay records deposited in PubChem by Paczesny and Yang Labs, IUPUI and University of Michigan.
